Results reported in PubChem BioAssay AID1345085 (National Center for Advancing Translational Sciences (NCATS), 2018).
Records with an inconclusive call do not appear. Entries that show only a call come without a potency. The source made the active and inactive calls. Calls follow the shape of the dose curve; as a rule, active = well fitted cell-killing curve with a large enough effect; inconclusive = small, poorly fitted or top-dose-only effect, or effect the other way; inactive = no such curve, though single readings can be large or run the other way.

Test system: JEG-3
Assay: Confirmatory qHTS for gynecologic anti-cancer compounds from libraries of approved drugs and bioactive compounds; also: nearly all actives have a fitted effect of over 55% in size
Conditions: gynecologic cancer cell panel viability, ATPlite luminescence, 48 h; series mostly up to 57.6 µM
Procedure, shortened: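 ATPlite luminescence read-out of cell viability; IC50 from 11-point 1:3 titrations, 57.5 uM to 0.977 nM, 48 h compound exposure at 37 C, 5% CO2. Cells seeded at 1,000/well 16 h before dosing.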
Potency is read from the fitted curve at half-maximal effect.

SMILES	Potency
CC(=O)O[C@H]1C(=O)[C@@]2(C)[C@H]([C@H](OC(=O)c3ccccc3)[C@]3(O)C[C@H](OC(=O)[C@H](O)[C@@H](NC(=O)c4ccccc4)c4ccccc4)C(C)=C1C3(C)C)[C@]1(OC(C)=O)CO[C@@H]1C[C@@H]2O	0.0259 µM (active)
C=CC(=O)Nc1cccc(Oc2nc(Nc3ccc(N4CCN(C)CC4)cc3)ncc2Cl)c1	24.3 µM (active)
CCCCc1nc2cc(/C=C/C(=O)NO)ccc2n1CCN(CC)CC	1.53 µM (active)
Cc1cnc(Nc2ccc(F)cc2Cl)nc1-c1c[nH]c(C(=O)NC(CO)c2cccc(Cl)c2)c1 (configuration not stated)	inactive
Nc1ncn([C@@H]2O[C@H](CO)[C@@H](O)[C@H]2O)c(=O)n1	inactive
O=C(NOC[C@H](O)CO)c1ccc(F)c(F)c1Nc1ccc(I)cc1F	inactive
COc1cc2ncnc(Nc3ccc(F)c(Cl)c3)c2cc1OCCCN1CCOCC1	inactive
CN(C[C@@H]1COCCO1)S(=O)(=O)Nc1ccc2ccc3ncc(-c4cnn(C)c4)cc3c(=O)c2c1	inactive
COc1ccccc1N1CCN(CC(O)COc2cccc3ccccc23)CC1 (configuration not stated)	inactive
CCC(=O)N1CCN(c2ccc(-n3c(=O)ccc4cnc5ccc(-c6cnc7ccccc7c6)cc5c43)cc2C(F)(F)F)CC1	6.27 µM (active)
OCc1ccc(-c2ccc(-c3ccc(CO)s3)o2)s1	inactive
O=C(O)C1(Cc2cccc(Nc3nccs3)n2)CCC(Oc2cccc(Cl)c2F)CC1 (configuration not stated)	inactive
CC(C)Oc1ccc(C(=O)NC(CNC(=O)CN(C)C)Cc2ccc(-c3cn4cccc(C(C)O)c4n3)cc2)cc1Cl (configuration not stated)	0.544 µM (active)
CN1C(=O)C(Cc2c[nH]c3ccccc23)NC1=S (configuration not stated)	inactive
C[C@]12CCC(=O)C=C1[C@@H]1C[C@@H]1[C@H]1[C@@H]3[C@@H]4C[C@@H]4[C@@]4(CCC(=O)O4)[C@@]3(C)CC[C@@H]12	inactive
O=C(CCCCCCC(=O)Nc1ccccc1)NO	2.43 µM (active)

SMILES	Potency
Cc1cc(C(=O)N2CCN(c3cccc(Cl)c3)CC2)n(-c2ccccc2)n1	3.43 µM (active)
CCCC(Nc1nc(-c2ccc(NC(=O)NCC)c(OC)c2)ncc1C)c1cccnc1 (configuration not stated)	0.153 µM (active)
CN(C)c1ccc(-c2nc3ncc(Cl)c(N4CCN(CC(=O)Nc5nccs5)CC4)c3[nH]2)cc1	inactive
O=C(NCC(O)CO)c1ccncc1Nc1ccc(I)cc1F (configuration not stated)	inactive
Cn1cc(-c2ccc3ncc(Cc4ccc5ncccc5c4)n3n2)cn1	inactive
COc1ccc2c(c1)c(CC(=O)O)c(C)n2C(=O)c1ccc(Cl)cc1	inactive
CC(C)C[C@H](NC(=O)[C@H](CCc1ccccc1)NC(=O)CN1CCOCC1)C(=O)N[C@@H](Cc1ccccc1)C(=O)N[C@@H](CC(C)C)C(=O)[C@@]1(C)CO1	17.2 µM (active)
O=C(Nc1cccnc1)N1CCC(Cc2cccc(Oc3ccc(C(F)(F)F)cn3)c2)CC1	7.69 µM (active)
CNC1CCC(N(Cc2cccc(-c3ccncc3)c2)C(=O)c2sc3ccccc3c2Cl)CC1 (configuration not stated)	27.3 µM (active)
Cn1cnc([N+](=O)[O-])c1Sc1ncnc2nc[nH]c12	8.63 µM (active)
Cc1cc(C2CCCCC2)n(O)c(=O)c1	11.1 µM (active)
Nc1nccc(Oc2ccc(NC(=O)c3c[nH]cc(-c4ccc(F)cc4)c3=O)cc2F)c1Cl	4.32 µM (active)
C#C[C@]1(O)CC[C@H]2[C@@H]3CCC4=CC(=O)CC[C@@H]4[C@H]3CC[C@@]21CC	inactive
COc1cc2c(NC3CCN(C(C)C)CC3)nc(C3CCCCC3)nc2cc1OCCCN1CCCC1	10.9 µM (active)
CCCCN(CCCC)CC(O)c1cc(Cl)cc2c1-c1ccc(Cl)cc1/C2=C/c1ccc(Cl)cc1 (configuration not stated)	inactive
COC(=O)c1ccc2c(C(=Nc3ccc(N(C)C(=O)CN4CCN(C)CC4)cc3)c3ccccc3)c(O)[nH]c2c1	inactive
